Coupling enz – counter-screen for Giardia aldolase inhibitors: coupling enzyme system; coupling enzyme system counterscreen, AmpLite Red fluorescence; activity change, negative = inhibition, % at 58.2 µM, hits read low; 290,000 compounds, 0.67% hits; AID 2472; in the data active = activity change below about -30%
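Fluorescence at 525 nm excitation and 598 nm emission measured inhibition of the coupled detection system without aldolase. Compounds (at 57.5 uM final) were preincubated 10 min at room temperature with coupling enzyme reagent before a 20 min substrate/AmpLite Red step.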
Tau FP inhib – inhibitors of human tau fibril formation; K18 P301L tau heparin fibrillization, Alexa594 FP, 6 h; Potency, µM (highest dose often 57.7 µM), for the others: at the top dose activity, negative = inhibition, most hits filed as inhibitors; 280,000 compounds, 0.39% hits; also: potency is read from the fitted curve at half-maximal effect; nearly all actives have a fitted effect of over 55% in size
Target sequence (P10636 561-689 P618L limits assumed): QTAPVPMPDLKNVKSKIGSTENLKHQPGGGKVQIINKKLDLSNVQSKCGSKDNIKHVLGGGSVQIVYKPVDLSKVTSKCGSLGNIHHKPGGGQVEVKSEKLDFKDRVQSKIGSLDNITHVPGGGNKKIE
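Heparin (20 uM) drove fibril formation of recombinant tau K18 P301L, 15 uM unlabeled with 0.24 uM Alexa 594 label, for 6 hr at 37 C in 100 mM sodium acetate pH 7. Fluorescence polarization (555/632 nm) read 1 hr after 30 uM ThT.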
Tau fluor cs – counter-screen for tau fibril formation inhibitors; tau K18 P301L Alexa594 fluorescence, heparin fibrillization; Potency, µM (series often up to 57.7 µM), inactives show at the highest dose activity change, negative = decrease; 280,000 compounds, 0.93% hits; AID 1463; also: potency is read from the fitted curve at half-maximal effect; nearly all actives have a fitted effect of over 55% in size
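Human K18 P301L tau (15 uM unlabeled plus 0.24 uM Alexa 594-labeled, final) in 100 mM sodium acetate pH 7 was mixed with compound and 20 uM heparin and incubated 6 hr at 37 C.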
JMJD2E inh – inhibitors of human JMJD2E histone demethylase | B2RXH2 | JMJD2E catalytic domain, FDH-coupled NADH fluorescence (FDH is formaldehyde dehydrogenase) | Potency, µM (doses to about 57.1 µM), inactives show at the top dose activity change, negative = inhibition, hits mostly inhibitors | 230,000 compounds, 1.6% hits; active = well fitted inhibition curve with a large enough effect, not every such curve was filed as active; inconclusive = small, poorly fitted or top-dose-only effect, or another doubt; inactive = no such curve, though single readings can be large or run the other way;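 also: potency is read from the fitted curve at half-maximal effect; 0% = wells with enzyme and -100% = buffer wells without enzyme; nearly all actives have a fitted effect of over 50% in size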
Target sequence (B2RXH2 1-337 limits assumed): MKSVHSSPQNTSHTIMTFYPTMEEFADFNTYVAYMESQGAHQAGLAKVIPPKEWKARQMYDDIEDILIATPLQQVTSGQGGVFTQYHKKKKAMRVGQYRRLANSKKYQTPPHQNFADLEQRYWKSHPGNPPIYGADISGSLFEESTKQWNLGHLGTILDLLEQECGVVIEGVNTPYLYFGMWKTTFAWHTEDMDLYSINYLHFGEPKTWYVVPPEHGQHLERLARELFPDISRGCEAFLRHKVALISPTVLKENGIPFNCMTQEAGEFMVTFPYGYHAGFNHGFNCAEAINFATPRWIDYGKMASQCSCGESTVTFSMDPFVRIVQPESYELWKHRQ
Tau fibril ThT – blocks human tau fibril formation measured by thioflavin T; P10636; recombinant tau K18 P301L (four-repeat tau fragment), heparin-induced fibrillization, ThT fluorescence; Potency, µM (doses to about 57.4 µM), for inactives: at the highest dose activity, negative = inhibition, usual class: inhibitors; 270,000 compounds, 2.1% hits; AID 1460; also: potency is read from the fitted curve at half-maximal effect; nearly all actives have a fitted effect of over 55% in size
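Heparin-induced fibrillization of the P301L-mutant K18 repeat-domain fragment of human tau was followed by ThT binding in quantitative high-throughput format.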
Sfp inh – inhibitors of Bacillus subtilis Sfp phosphopantetheinyl transferase | Potency, µM, without a hit: largest response in the series, negative = inhibition, actives largely listed as inhibitors | Biochemical Sfp PPTase activity, qHTS | Q9F4F7 | 310,000 compounds, 3.5% hits;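 also: the enzyme is Sfp with the accession as filed and its product quenches rhodamine fluorescence; potency is read from the fitted curve at half-maximal effect; 0% = enzyme reaction without inhibitor and -100% = no enzyme wells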
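Reaction rates are the 30-min fluorescence difference (ex 525, em 598 nm) in wells containing 15 nM Sfp, 5 uM rhodamine-CoA and 12.5 uM BHQ-2-YbbR at pH 7.6 with 10 mM MgCl2.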
* marks the source's active call; other numbers are inactive results; ! = not active in a repeat; [ ] = dose if it differs, or a comment. Compounds with a hit are over-represented: about 5.3% of the library has one in this group of screens. Unless noted, calls follow the shape of the dose curve; as a rule, active = well fitted curve in the direction sought with a large enough effect; inconclusive = small, poorly fitted or top-dose-only effect, or another doubt; inactive = no such curve, though single readings can be large; an effect the other way counts as inactive or inconclusive. Unless noted, % is scaled to controls: 0 for no effect and ±100 for the full control effect.

For CCCN1CCc2nc(N3CCN(c4ncccn4)CC3)ncc2C1 the results were Tau FP inhib 1%, Tau fluor cs 3% and Tau fibril ThT inconclusive.
Screening CC(C)(C)C1CCc2c(sc(NC(=O)c3ccco3)c2C(N)=O)C1 (stereo unspecified) returned Coupling enz -1, Tau FP inhib -2%, Tau fluor cs 3%, JMJD2E inh 2%, Tau fibril ThT 0% and Sfp inh 0%.
`CCCCC1=CC2=CC(=O)C(C)(OC(=O)CC)C(=O)C2=CN1Cc1ccc2c(c1)OCO2` (stereo unspecified) gave Coupling enz -1, Tau FP inhib -7%[11.6 µM], Tau fluor cs -13%[11.6 µM], JMJD2E inh 18µM*!, Tau fibril ThT inconclusive and Sfp inh 20%.
c1ccc2c(c1)C(=Nn1cnnc1)c1ccccc1-2 was read as Coupling enz -2, Tau FP inhib 6%, Tau fluor cs 7%, JMJD2E inh -4%, Tau fibril ThT -9% and Sfp inh 9%.
For O=C1CCCC1C(O)c1ccc2ccccc2c1 (stereo unspecified) the results were Coupling enz 6, Tau FP inhib inconclusive, Tau fluor cs inconclusive, JMJD2E inh 0%, Tau fibril ThT inconclusive and Sfp inh 2%.
For c1cc2c(cc1-c1csc(NNC3=NCCCCC3)n1)OCCO2 the results were Coupling enz 0, Tau FP inhib 28µM*, Tau fluor cs inconclusive, JMJD2E inh inconclusive, Tau fibril ThT 25µM* and Sfp inh -95%.
Cc1cc(C(=O)O)ccc1-n1c(C)cc(C=C2C(=O)c3ccccc3C2=O)c1C was read as Coupling enz -25, Tau FP inhib -8%, Tau fluor cs -18%, JMJD2E inh inconclusive, Tau fibril ThT 14µM* and Sfp inh -21%.
Screening Cc1ccc(N2CCN(/N=C/c3ccccc3)CC2)cc1 returned Coupling enz 0, Tau FP inhib 10%, Tau fluor cs -11%, JMJD2E inh -5%, Tau fibril ThT inconclusive and Sfp inh 19%.
CCOC(=O)C1CCN(C(=O)Nc2ccc3nc(-c4ccco4)c(-c4ccco4)nc3c2)CC1 was read as Coupling enz -45*, Tau FP inhib inconclusive, Tau fluor cs inconclusive, JMJD2E inh inconclusive, Tau fibril ThT 3.2µM* and Sfp inh 14µM*.
`COc1ccc(N2CCN(S(=O)(=O)c3ccc4c(c3)CC(C)N4C(C)=O)CC2)cc1` (stereo unspecified) gave Tau FP inhib 8%, Tau fluor cs -13% and Tau fibril ThT -3%.
Screening c1ccc2c(c1)SCc1c-2[nH]c2ccccc12 returned Coupling enz -9 and Sfp inh inconclusive.
CCSCCc1nnc(NC(=O)Nc2cccc(C(F)(F)F)c2)s1 was read as Coupling enz 1, Tau FP inhib 11µM*, Tau fluor cs inconclusive, JMJD2E inh 7%, Tau fibril ThT 6% and Sfp inh 23%.
O=C(NCCc1nc2ccccc2n1CCOc1ccc(Cl)cc1)C1CCCCC1 was read as Tau FP inhib 18%, Tau fluor cs -1% and Tau fibril ThT inconclusive.
Screening COc1ccc(OC)c(CCNC(=O)c2cc3cccc4c3n2CC(C)S4)c1 (stereo unspecified) returned Tau FP inhib -6%, Tau fluor cs inconclusive and Tau fibril ThT -9%.
Screening CCOC(=O)c1ccc2c(c1)C1C=CCC1C(C(=O)O)N2 (stereo unspecified) returned Coupling enz -4, Tau FP inhib inconclusive, Tau fluor cs inconclusive, JMJD2E inh inconclusive, Tau fibril ThT inconclusive and Sfp inh inconclusive.
Screening O=C(NCc1ccc2[nH]c3c(c2c1)CCCC3)c1ccc(S(=O)(=O)N2CCOCC2)cc1 returned Coupling enz -1, Tau FP inhib 13%, Tau fluor cs inconclusive, JMJD2E inh -9%, Tau fibril ThT -15% and Sfp inh 2%.
Screening [O-]/[N+](=C\c1ccncc1)c1ccc(Br)cc1 returned Coupling enz -6, Tau FP inhib inconclusive, Tau fluor cs -25%, JMJD2E inh -6%, Tau fibril ThT 32µM* and Sfp inh inconclusive.
COc1ccc(Nc2cc(C(=O)NC3CCC(C)CC3)c3ccccc3n2)cc1OC (stereo unspecified) was read as Tau FP inhib 3%, Tau fluor cs inconclusive and Tau fibril ThT -15%.
`CC(=O)OCON[N+]([O-])=NC1CCCCC1` gave Coupling enz 0 and Sfp inh 7%.
CC[n+]1ccc(/C=C/c2ccc(N(C)C)cc2)c2ccccc21 was read as Coupling enz -10, Tau FP inhib inconclusive, Tau fluor cs 0.71µM*[fluorescent], JMJD2E inh inconclusive, Tau fibril ThT 1.4µM* and Sfp inh inconclusive.
For CCN1C(=O)c2cccc3c(NS(=O)(=O)c4ccc(NC(C)=O)cc4)ccc1c23 the results were Coupling enz -17, Tau FP inhib 4%, Tau fluor cs -2%, JMJD2E inh 2%, Tau fibril ThT -6% and Sfp inh 6%.
O=C(CCNS(=O)(=O)c1ccc2c(c1)CCN2C(=O)C1CC1)N1CCN(c2ccc(F)cc2)CC1 was read as Tau FP inhib 13%, Tau fluor cs -4% and Tau fibril ThT -17%.
`Cc1ccc(NS(=O)(=O)c2cc([N+](=O)[O-])ccc2NNC(=S)Nc2cccc(Cl)c2)c(C)c1` gave Coupling enz -4, Tau FP inhib inconclusive, Tau fluor cs 7.9µM*[quencher], JMJD2E inh inconclusive, Tau fibril ThT 10µM* and Sfp inh 7.9µM*.
For CCOc1ccc(NC(=O)Cn2sc3nc(C)cc(C)c3c2=O)cc1 the results were Coupling enz -1, Tau FP inhib 20µM*, Tau fluor cs -25%, JMJD2E inh inconclusive, Tau fibril ThT 13µM* and Sfp inh 2.8µM*.
`CCCCn1c(C)cc2c(c1=O)[C@H]1O[C@](CCCC)(Cc3c1ccc1ccccc31)O2` gave Coupling enz 0 and Sfp inh 20%.
Screening CC1(C)Cc2c(sc3c2c(=N)n(Cc2ccco2)c(=O)n3Cc2ccccc2)CO1 returned Coupling enz -2, Tau FP inhib 2%, Tau fluor cs 2%, JMJD2E inh -8%, Tau fibril ThT -4% and Sfp inh -13%.
Screening CCCCNC(=S)NCCN1CCCCC1 returned Coupling enz 0, Tau FP inhib 3%, Tau fluor cs 0%, JMJD2E inh -6%, Tau fibril ThT 1% and Sfp inh 56µM*.
`CC(=O)N(C1=C(Cl)C(=O)c2ccccc2C1=O)C1CCCCC1` gave Coupling enz -88*, Tau FP inhib -14%, Tau fluor cs inconclusive, JMJD2E inh inconclusive, Tau fibril ThT 4µM* and Sfp inh 0.79µM*.

Screens as filed in PubChem.
